NALP3 yeast inh – NALP3 inhibition in yeast; Yeast reconstituted NLRP3/ASC/caspase-1, beta-gal luminescence, 24 h; hit rate 0.39% among 330,000; AID 2825; inhibition, % at 10 µM;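 active = inhibition of 50% or more; inactive = inhibition below 50%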;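 also: plate controls were induced DMSO wells for no effect and uninduced yeast grown without galactose for full effect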
SKKanGAS inh – blocks kanamycin growth of S. pyogenes SKKanGAS strain. hit rate 1.3% among 300,000. BacTiter-Glo, 6 h. inhibition, % at 7.5 µM;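 active = mean replicate score, as percent of positive control median, at least 50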;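 also: strain carries kanamycin resistance gene driven by streptokinase promoter and grows in 40 µg/ml kanamycin; loss of luminescence reflects streptokinase promoter inhibition or plain growth inhibition; 0% = median of DMSO wells and 100% = positive control at its reference dose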
TIM10 inh – growth inhibitors of TIM10 yeast strain; S. cerevisiae TIM10 strain growth, BacTiter-Glo luminescence, 24 h; inhibition, % at 10 µM; hit rate 1.4% among 330,000; AID 463195;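 active = inhibition of 40% or more at the single tested concentration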;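 also: wild-type TIM10 isogenic control strain grown at permissive 25 °C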
tim23-1 inh – growth inhibitors of tim23-1 mutant yeast | S. cerevisiae tim23-1 growth, BacTiter-Glo luminescence, 24 h | inhibition, % at 20 µM | hit rate 1.3% among 330,000;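 active = growth inhibition of the mutant yeast at or above 50%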;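 also: temperature-sensitive mutant grown at 25 °C; plate controls were DMSO-treated mutant yeast for no effect and medium wells lacking yeast for full effect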
PfHsp90 yeast 2 – reduces growth (ATP signal) of yeast expressing P. falciparum Hsp90; S. cerevisiae expressing PfHsp90, BacTiter-Glo ATP, 48 h; yeast lacking PDR1 and PDR3 efflux regulators; hit rate 0.32% among 310,000; inhibition, % at 9.4 µM;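 active = every replicate shows inhibition above about 80%, whatever the replicate mean, limit read from the data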;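 also: 0% = DMSO neutral controls and 100% = 20 µM radicicol positive controls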
tim10-1 inh – tim10-1 yeast growth inhibition. S. cerevisiae tim10-1 ts strain growth, BacTiter-Glo, 24 h. inhibition, % at 20 µM. hit rate 2.2% among 330,000. AID 463190;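 active = inhibition of at least 40%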;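 also: mutant grown at 25 °C; 0% = DMSO wells with yeast and 100% = wells holding no yeast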
tim10-1 confirm – tim10-1 yeast growth inhibition, confirmed | shares compounds with tim10-1 inh | S. cerevisiae tim10-1 ts strain growth, BacTiter-Glo, 24 h | inhibition, % at 20 µM | hit rate 56% among 7,400;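 active = inhibition of yeast growth at or above a set limit in either of two repeat tests at 20 µM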;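 also: tim10-1 mutant grown at permissive 25 °C to find synthetic lethal compounds; 0% = DMSO yeast wells and 100% = medium wells without yeast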
Starred values were filed as active, the others as inactive; / = no result given. Rows were chosen to be rich in hits. Some 4.6% of all compounds tested hit in one or more screens of this group.

SMILES | NALP3 yeast inh | SKKanGAS inh | TIM10 inh | tim23-1 inh | PfHsp90 yeast 2 | tim10-1 inh | tim10-1 confirm
COc1ccc(OC)c(C2C(C(=O)N(C)C)=C(C)Nc3nc4ccccc4n32)c1 (configuration not stated) | -10.5 | -2.9 | 9.9 | 19.7 | -21.4 | 6.7 | /
Cc1ccc(CSCc2nc3ccccc3[nH]2)cc1 | / | 0.5 | / | / | -11.6 | / | /
N/C(=N\OC(=O)COc1ccc2ccccc2c1)c1ccncc1 | 29.7 | -8.6 | 18.4 | -1.8 | 7.5 | 11.4 | /
CSc1ncc(Cl)c(C(=O)Nc2nnc(SC/C=C/c3ccccc3)s2)n1 | -14.1 | 34.9 | 16.0 | 28.6 | / | 41.8* | 38.6*
COc1cccc(Oc2cn[nH]c2-c2ccc(OC)cc2O)c1 | 29.1 | 14.4 | 18.6 | 40.6 | -57.0 | -20.9 | /
Clc1ccc(-c2nnc(Sc3nc4ccccc4o3)c3ccccc23)cc1 | 23.9 | -4.4 | 39.8 | 46.4 | -34.5 | 41.6* | 16.7
O=c1[nH]c2ccccc2nc1-c1ccccc1 | 31.0 | 1.0 | 7.8 | 15.9 | -40.2 | -14.6 | /
N/C(=N\OC(=O)CCCOc1ccc(Cl)cc1Cl)c1ccccn1 | 23.1 | -10.3 | 39.5 | 21.0 | -13.5 | 59.1* | 39.0*
O=C(COc1cccnc1[N+](=O)[O-])c1ccc(Cl)s1 | -1.8 | 10.8 | -2.4 | 0.0 | 12.3 | 6.3 | /
Cc1ccc(-c2csc3ncnc(Nc4ccc(N5CCOCC5)cc4)c23)cc1 | 13.8 | 21.2 | 29.1 | 43.4 | -53.9 | 40.0* | 36.4*
Cc1ccccc1CNC(=O)CCNS(=O)(=O)c1ccc(OC(F)(F)F)cc1 | 13.7 | / | -5.2 | -3.5 | / | -13.3 | /
O=C(/C=C/c1ccc2c(c1)OCO2)NCCS(=O)(=O)N1CCN(c2ccc(F)cc2)CC1 | 11.5 | 0.0 | 5.3 | 0.8 | / | -6.9 | /
COc1ccc(Nc2ccccc2N)cc1 | 39.1 | 25.9 | 26.5 | 36.0 | -11.4 | 47.2* | 24.1
COCCNC(=O)c1c(N)n(/N=C/c2cccs2)c2nc3ccccc3nc12 | 12.5 | 11.6 | 18.8 | 28.1 | -17.0 | 43.5* | 1.9
Cc1ccccc1NC(=O)C(=Cc1ccc(C(=O)O)cc1)C(=O)Nc1ccccc1C | / | 3.9 | / | / | 17.6 | / | /
Cc1cc(C)c(/C=C(\C#N)C(N)=S)c(C)c1 | 12.1 | -7.6 | 27.3 | 45.5 | -72.3 | 40.7* | 23.4
CC(=O)c1ccc(NC(=S)Nc2cccc3ccccc23)cc1 | 17.2 | 22.8 | 28.9 | 22.9 | 23.5 | 40.7* | 22.0
CCOC(=O)c1cc2c(ccc3nc(C)c(C)c32)[nH]c1C | 6.5 | -14.6 | 24.4 | 18.4 | -8.9 | 49.8* | 13.2
CSc1ccc(CCNC(=O)c2cccc3c2C(=O)N(C2CCCCC2)C3)cc1 | 15.1 | 21.4 | 22.8 | 36.4 | -26.6 | 41.9* | 17.6
Cc1ccc(SCC(=O)NCCc2ccc(F)cc2)cc1 | 8.6 | -2.2 | -1.4 | 28.3 | -8.4 | 14.6 | /
CCOc1ccccc1NS(=O)(=O)c1ccc(-c2cnc(C3CC3)o2)cc1 | 15.5 | -12.7 | -16.0 | 27.0 | 10.7 | 34.1 | /
O=C(CCC1CCCN(Cc2cccc(Cl)c2)C1)NCc1ccccc1F (configuration not stated) | 6.6 | -24.4 | -8.5 | -1.2 | 0.7 | 6.5 | /
COc1ccc(S(=O)(=O)N2CCN(C(=O)c3ccc(NC(C)=O)cc3)CC2)cc1 | 5.9 | / | 7.4 | 11.9 | -9.9 | 5.1 | /
O=C(c1ccc2ncsc2c1)N1CCN(c2cccc(C(F)(F)F)c2)CC1 | -37.3 | / | 38.4 | 49.8 | -10.9 | 57.6* | 39.5*
COc1ccccc1/C=C(/NC(=O)c1ccc(Cl)cc1Cl)C(=O)O | 9.1 | -11.9 | -1.1 | 17.5 | -42.8 | 22.2 | /
SMILES | NALP3 yeast inh | SKKanGAS inh | TIM10 inh | tim23-1 inh | PfHsp90 yeast 2 | tim10-1 inh | tim10-1 confirm
CCCCCCSc1ccc([C@H]2N[C@@](C)(C(=O)OC)[C@H]3C(=O)N(C)C(=O)[C@@H]23)cc1 | 17.9 | 8.2 | 29.4 | 38.5 | -1.3 | 44.5* | 34.9*
COc1ccc2c(c1O)C(=O)c1ccccc1C2=O | 26.4 | 3.6 | -19.0 | 15.1 | / | -18.5 | /
CCOC(=O)c1c(C)oc2ccc(O)c(CN(C)C)c12 | 17.6 | 1.3 | 9.9 | 21.2 | 17.1 | 21.9 | /
CCOC(=O)c1csc(COc2ccc(OC)cc2)n1 | 28.4 | 3.6 | -1.1 | 3.2 | -2.5 | -13.8 | /
CCCN(CC(=O)Nc1cc(Cl)cc(Cl)c1)CC(=O)Nc1ccc(F)c(F)c1F | 3.2 | 82.0* | 37.1 | 36.8 | -22.1 | 51.2* | 29.1
Cc1cccc(NC(=O)/C(C#N)=C\c2ccc(C(=O)O)cc2)c1 | 4.2 | 1.3 | 1.6 | 0.3 | 1.0 | 0.1 | /
COc1ccccc1NC(=S)N1CCN(c2nc(-c3ccccc3)cs2)CC1 | 8.5 | -3.8 | 18.2 | 24.9 | / | 47.4* | 29.4
CC1(C)Cc2c(cnn2-c2ccc(F)cc2)C(NC(=O)c2ccoc2)C1 (configuration not stated) | -0.3 | -2.0 | 14.5 | 35.6 | -36.1 | 40.1* | 8.0
COc1ccc(-c2cc(-c3ccccc3)c(C#N)c(S(C)=O)n2)cc1 (configuration not stated) | 1.8 | -7.0 | 24.5 | 34.1 | 4.9 | 45.1* | 29.6*
COc1cc(C2Nc3cccc4cccc(c34)N2)ccc1OC(C)=O | 3.8 | 10.4 | 37.2 | 29.2 | -7.1 | 41.3* | 38.7*
Cc1cccc(NC(=S)NC(=O)c2cccs2)n1 | 10.0 | -1.0 | 20.9 | 47.4 | -7.5 | 44.9* | 30.8
Cc1nnc(Nc2ccc(F)cc2)c2ccccc12 | 14.2 | 8.2 | 10.0 | 5.8 | -26.7 | 11.7 | /
Cc1c(C(=O)N2CCc3ccccc3C2)sc2nc(-c3ccccc3)cn12 | 15.1 | 18.8 | 35.7 | 41.3 | -18.8 | 51.4* | 34.8*
O=C(CC1C(=O)NCCN1Cc1cccc(Oc2ccccc2)c1)NCCc1cscn1 (configuration not stated) | -3.0 | -0.8 | 15.7 | 20.4 | -15.5 | 42.0* | 27.7
CCCc1nc(C(C)(C)O)c(C(=O)O)n1Cc1ccc(-c2ccccc2-c2nn[nH]n2)cc1 | 4.3 | 3.8 | 3.6 | -5.1 | / | -13.8 | /
CC(C)(C)C(=O)NCCN1C(=O)S/C(=C\c2ccc([N+](=O)[O-])cc2)C1=O | 16.5 | -5.6 | 34.5 | 45.0 | 3.1 | 57.5* | 44.4*
Cc1ccc(CNC(=O)[C@]2(C)CCC[C@@]3(C)C4CC[C@@]5(C)C[C@]4(CCC32)CC5=O)cc1 (some centres not stated) | 34.9 | / | -40.9 | 6.0 | 74.9 | -36.6 | /
CC(=O)Cc1cc(O)c2ccccc2c1OC(=O)c1ccccc1 | 1.9 | -10.3 | 27.3 | 48.1 | -18.4 | 42.9* | 37.5*
Cc1ccc(-n2cccc2/C=C2/C(=N)N3C(=NC2=O)SN=C3S(C)(=O)=O)cc1 | 14.5 | 47.6 | 23.6 | 18.6 | 27.4 | 14.7 | /
